Reference: PubChem BioAssay (NCI)
About 83,000 compounds went through this panel and 20% of them were active in at least one assay; those are over-represented in the sample as a whole.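 The endpoint reported here, percent growth, reads 100 for growth as untreated, 0 for no net growth and -100 for all cells dead.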 The source made the active and inactive calls. The calls were made as follows: active = growth percent below 10; inactive = the rest.

Assays:
Assay in all cases: NCI-60 one-dose screen, 48 h (100 = growth as untreated, 0 = no growth, -100 = all killed)
Details in all cases: 10 µM unless noted
[1] = tested on: NCI-H23 lung
[2] = tested on: NCI-H226 lung
[3] = tested on: NCI-H322M lung
[4] = tested on: HOP-62 NSCLC
[5] = tested on: NCI-H460 lung
[6] = tested on: HOP-92 NSCLC
[7] = tested on: NCI-H522 lung
[8] = tested on: A549/ATCC NSCLC
[9] = tested on: 786-0 renal
[10] = tested on: COLO 205 colon
[11] = tested on: DU-145 prostate
[12] = tested on: K-562 leukemia
[13] = tested on: MALME-3M melanoma
[14] = tested on: MDA-MB-231 breast
[15] = tested on: RXF 393 renal
[16] = tested on: SF-268 CNS
[17] = tested on: SF-295 CNS
[18] = tested on: SF-539 CNS
[19] = tested on: UACC-257 melanoma
[20] = tested on: M14 melanoma

Measured: growth

O=C1c2cccc3cccc(c23)C(=O)N1CCCCN1CCN(CCCCOc2ccc(-c3nc4ccc(N5CCOCC5)cc4[nH]3)cc2)CC1
inactive: [1] 79.2% | [2] 90.9% | [3] 94.8% | [4] 98.3% | [5] 75% | [7] 70.4% | [8] 39.6% | [9] 80.6% | [10] 93.9% | [11] 77.2% | [12] 57.1% | [13] 86.5% | [14] 91.6% | [15] 24.1% | [16] 68.6% | [17] 74.7% | [18] 106% | [19] 96.6% | [20] 98.4%
active: [6] -29.5%

COc1ccc(-n2nc(C)c3c(Nc4ccc(NC(=O)Nc5cc(C(F)(F)F)ccc5F)cc4)ncnc32)cc1
active: [4] -38.6% | [7] -12% | [12] 6.88% | [14] -9.99% | [15] -13.2% | [17] -32.1% | [20] -29.6%
inactive: [1] 32.7% | [2] 73.8% | [3] 11% | [5] 13.7% | [6] 32.9% | [8] 22.9% | [9] 11.3% | [10] 15.2% | [11] 63.6% | [13] 38.9% | [16] 42.6% | [18] 16.8% | [19] 45%

CC(C)(C)c1cc(C(C)(C)C)cc(S(=O)(=O)Nc2cc3ccccc3cc2C(=O)NCCN)c1
active: [5] -20.3% | [10] -85.6% | [12] -37% | [14] 5.92% | [20] -59.9%
inactive: [1] 85.7% | [2] 73.8% | [3] 64.2% | [4] 83.1% | [6] 50% | [7] 48% | [8] 38.6% | [9] 86.3% | [11] 22.5% | [13] 55% | [15] 29.1% | [16] 69.3% | [17] 12.4% | [18] 96% | [19] 81%

Cc1cc(C)nc(SC2=C(Nc3ccc(C)c(Cl)c3)C(=O)N(Cc3ccccc3)C2=O)n1
active: [6] -4.65% [30 µM] | [17] -3.52% [30 µM]
inactive: [1] 62.4% [30 µM] | [2] 74.5% [30 µM] | [3] 82% [30 µM] | [4] 86.9% [30 µM] | [5] 52.4% [30 µM] | [7] 73.8% [30 µM] | [8] 41.2% [30 µM] | [9] 68.6% [30 µM] | [10] 81.2% [30 µM] | [11] 87.8% [30 µM] | [12] 32.5% [30 µM] | [13] 66.4% [30 µM] | [14] 39.1% [30 µM] | [15] 51.4% [30 µM] | [16] 64.6% [30 µM] | [18] 85.8% [30 µM] | [19] 67.4% [30 µM] | [20] 64% [30 µM]

Cc1ccc2c(C(C[N+](=O)[O-])c3ccco3)c(-c3ccccc3)[nH]c2c1 (stereo not given)
active: [7] -11.7% | [17] 7.56% | [20] 7.34%
inactive: [1] 51.3% | [2] 46.5% | [3] 53.3% | [4] 24% | [5] 13.9% | [6] 39.9% | [8] 33.3% | [9] 31.2% | [10] 21.8% | [11] 49.6% | [12] 11.5% | [13] 47.1% | [14] 41.8% | [15] 35.2% | [16] 37.8% | [18] 20.4% | [19] 43.4%

O=C(O)c1ccc(N=CC(=O)c2ccc(-c3ccccc3)cc2)cc1
inactive: [1] 93.6% | [2] 83.9% | [3] 105% | [4] 103% | [5] 104% | [6] 84.2% | [7] 87.2% | [8] 92.1% | [9] 104% | [10] 111% | [11] 112% | [12] 116% | [13] 97.7% | [14] 101% | [15] 118% | [16] 109% | [17] 104% | [18] 104% | [19] 93.1% | [20] 94.1%

CC1=CC(C)(C)Nc2ccc(Cc3ccc4c(c3)C(C)=CC(C)(C)N4)cc21
inactive: [1] 97.1% | [2] 88.4% | [3] 113% | [4] 94.1% | [5] 104% | [6] 99.7% | [7] 68% | [8] 78.5% | [9] 97.1% | [10] 125% | [11] 98.1% | [12] 114% | [13] 87.2% | [14] 86.1% | [15] 79.6% | [16] 103% | [17] 139% | [18] 96.6% | [19] 93.7% | [20] 96.1%

Oc1ccccc1-c1nnc(CNc2ccc(Cl)cc2)o1
active: [5] 7.25%
inactive: [1] 34.8% | [2] 30.1% | [3] 32% | [4] 25.7% | [6] 52.5% | [7] 25.9% | [8] 20.9% | [9] 36.7% | [10] 14.8% | [11] 35.5% | [12] 13.1% | [13] 44% | [14] 46.9% | [15] 37% | [16] 27.4% | [17] 40.6% | [18] 26.7% | [19] 12.4% | [20] 10.8%

O=c1cc(CSc2nnc(SCc3cc(=O)oc4c3ccc3ccccc34)o2)c2ccc3ccccc3c2o1
inactive: [1] 89.9% | [2] 83.6% | [3] 93.3% | [4] 99.2% | [5] 104% | [6] 97.6% | [7] 70.1% | [8] 89.3% | [9] 109% | [10] 106% | [11] 109% | [12] 97.7% | [13] 102% | [14] 95.8% | [15] 119% | [16] 96.7% | [17] 96.1% | [18] 101% | [19] 93.6% | [20] 103%

C#CCOc1ccc2ncnc(Nc3cccc(CNC(=O)CCl)c3)c2c1
inactive: [1] 44.5% [8.25 µM] | [2] 27.7% [8.25 µM] | [3] 71.3% [8.25 µM] | [4] 13.1% [8.25 µM] | [5] 61.3% [8.25 µM] | [6] 54% [8.25 µM] | [8] 53.3% [8.25 µM] | [9] 25.7% [8.25 µM] | [10] 68.2% [8.25 µM] | [11] 57.9% [8.25 µM] | [12] 29.5% [8.25 µM] | [13] 68.8% [8.25 µM] | [14] 53.4% [8.25 µM] | [15] 14% [8.25 µM] | [16] 39.7% [8.25 µM] | [17] 92% [8.25 µM] | [18] 54.8% [8.25 µM] | [19] 58.7% [8.25 µM] | [20] 61.7% [8.25 µM]
active: [7] -47.7% [8.25 µM]

CCCOc1cc2ccccc2cc1C(=O)Nc1nc(NC)c2c(ccc3nccc32)[nH]1
active: [1] -64.8% | [2] -59.3% | [3] -65.9% | [4] -73.1% | [5] -78.3% | [6] -61.2% | [7] -74.5% | [8] -74.8% | [9] -72.9% | [10] -76.2% | [11] -82.8% | [12] -54.3% | [13] -80.7% | [14] -71.3% | [15] -71.7% | [16] -78% | [17] -66.6% | [18] -76.9% | [19] -75.4% | [20] -75.7%

CC(=O)NCC1c2c(n(C)c3c(Cl)c(Cl)ccc23)C(=O)NC1(C)C (stereo not given)
inactive: [1] 90.3% | [2] 97.1% | [3] 91.9% | [4] 88.2% | [5] 96.6% | [6] 90.6% | [7] 92.8% | [8] 94.4% | [9] 100% | [10] 113% | [11] 108% | [12] 79.5% | [13] 108% | [14] 112% | [15] 90.5% | [16] 108% | [17] 89.5% | [18] 94.5% | [19] 103% | [20] 94.2%

O=C(Nc1ccc(Cl)cc1)c1cc2cc(F)ccc2cc1O
active: [1] 7.14% | [2] 7.16% | [5] 7.11% | [6] -11.4% | [7] -0.904% | [8] 6.09% | [13] -3.12% | [14] -23.4% | [19] -23.8%
inactive: [3] 18.7% | [4] 12.1% | [9] 15.7% | [10] 69.5% | [11] 26.7% | [12] 11.5% | [15] 13.6% | [16] 23.6% | [17] 31.2% | [18] 17.7% | [20] 15.9%

O=S(=O)(Nc1ccc(Br)c(Cl)c1)c1ccc(-c2cnc(C3CC3)o2)cc1
active: [7] -17.7% | [10] -2.39% | [11] 9.63% | [15] -10.6% | [17] 5.84% | [18] -19.8% | [20] 5.11%
inactive: [1] 29.7% | [2] 55.3% | [3] 39.2% | [4] 32.6% | [5] 11.9% | [6] 40.8% | [8] 24.9% | [9] 39% | [12] 10.2% | [13] 30.9% | [14] 33.6% | [16] 50.3% | [19] 55.5%

Cn1nc(N)c2cc([C@@H]3Nc4ccc5[nH]ncc5c4[C@H]4C5CCC(C5)[C@@H]34)ccc21 (stereo not given in full)
inactive: [1] 26.9% | [2] 30.6% | [3] 48.9% | [4] 46.9% | [6] 105% | [7] 17.9% | [8] 28.5% | [9] 34.7% | [11] 18.8% | [13] 52.7% | [14] 48.5% | [16] 42.5% | [19] 77.4%
active: [5] 2.68% | [10] 2.47% | [12] 9.76% | [15] -11.1% | [17] 9.61% | [18] -15.5% | [20] 3.16%
